Assay outcomes: PubChem, several laboratories
In the library only some 1.8% were active in any assay of this set; here they are far more common.
Y pestis TopoI = Y. pestis Topo-I inhibition via cleavage products; Y. pestis Topo-I cleavage product accumulation, plate reader; activity, % at 10 µM; hit rate 0.064% among 360,000; in the data active means activity above about 50%, passing the limit was not always enough
BH1578 lux ind = induces V. cholerae light production without autoinducers | activation, % at 18.7 µM | hit rate 0.16% among 350,000 | V. cholerae BH1578 lux reporter, luminescence, 6 h | AID 588436; in the data active means activation mostly above about 9.7%, no sharp cut-off
DUSP3 inh = blocks human VHR1 dual specificity phosphatase. P51452. recombinant VHR phosphatase, pNPP absorbance. inhibition, % at 13.3 µM. hit rate 0.52% among 290,000. AID 1654; in the data active means inhibition above about 50%
Target sequence (P51452 whole entry, looked up): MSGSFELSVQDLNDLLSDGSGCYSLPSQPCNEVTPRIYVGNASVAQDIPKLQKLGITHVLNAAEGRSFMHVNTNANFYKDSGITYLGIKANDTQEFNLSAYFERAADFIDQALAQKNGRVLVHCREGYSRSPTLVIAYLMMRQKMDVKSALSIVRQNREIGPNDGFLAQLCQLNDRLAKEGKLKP
PrPC surface inh = cell surface PrPC inhibition, primary TR-FRET screen. inhibition, % at 13.8 µM. hit rate 0.43% among 370,000. TR-FRET read-out. P04156; in the data active means inhibition above about 24%; further: 0% = median of the test wells and 100% = reference compound wells
MazF activator = increases E. coli MazEF RNase cleavage of RNA | P0AE70 | FAM/BHQ RNA-DNA oligo cleavage fluorescence, 5 h | activation, % at 20 µM | hit rate 0.32% among 350,000 | AID 504720; in the data active means activation above about 50%
Target sequence (P0AE70 whole entry, looked up): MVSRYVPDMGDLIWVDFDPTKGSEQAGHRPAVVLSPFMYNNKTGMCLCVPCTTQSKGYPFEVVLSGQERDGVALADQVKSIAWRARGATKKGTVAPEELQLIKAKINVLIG
CCHF vOTU inh = CCHFV vOTU protease inhibition | inhibition, % at 11.5 µM | hit rate 0.55% among 370,000 | Pep-AMC fluorescence | AID 651958; in the data active means inhibition above about 30%; further: 0% = vehicle wells with enzyme and 100% = no enzyme wells
* = called active by the depositor; i = inactive; x = no result shown; + = active, no number.

SMILES	Y pestis TopoI	BH1578 lux ind	DUSP3 inh	PrPC surface inh	MazF activator	CCHF vOTU inh
C=CC[C@@H](CC(=O)N[C@H](CO)Cc1ccccc1)C(=O)N[C@@H](COC(=O)[C@H](CC=C)CC(=O)OC(C)(C)C)Cc1ccccc1	18	i	x	-3	1	20
COCCCNC(=O)c1ccc(Cn2c(=O)c3ccccc3n(Cc3ccc([N+](=O)[O-])cc3)c2=O)cc1	x	x	x	-12	x	3
Clc1cccc(N/N=C(\Cc2nc3ccccc3[nH]2)c2ccccc2)c1	-30	0	24	7	72*	6
CCN1CCCC1CNC(=O)CCNC(=O)c1cc(OC)c(OC)c(OC)c1 (centres undefined)	-6	-6	3	-1	-7	-13
CC(=O)N(C)c1ccc(OCC(O)Cn2c(C)nc3ccccc32)cc1 (centres undefined)	4	0	15	10	3	-6
Oc1ccccc1C1=Nc2ccccc2N=C(c2ccco2)C1	0	i	20	-14	56*	1
Cn1c(SCC#N)nnc1-c1ccc2c(c1)OCO2	-8	17*	8	-1	17	9
CCOc1cc(CN2CCCCCC2)ccc1OC	6	-2	57*	-2	-9	-2
Cc1cccc(C)c1NC(=O)C1c2cccc[n+]2CC(=O)N1Cc1ccc2c(c1)OCO2 (centres undefined)	0	i	10	2	0	-12
CSCCC1NC(=O)N(CC(=O)Nc2ccc(-c3ccccc3)cc2)C1=O (centres undefined)	-3	0	10	5	-1	13
Cc1c(N(C)S(=O)(=O)c2cc(C(=O)N3CCCC3)ccc2Cl)c(=O)n(-c2ccccc2)n1C	2	i	53*	-1	10	-5
O=C(O)c1ccc(C(=O)Nc2cccc3ccccc23)c(C(=O)O)c1	-5	225*	-1	0	7	-9
O=C(CSc1nc2ccccc2c(=O)n1CCCN1CCOCC1)Nc1ccccc1OC(F)F	21	i	x	-7	4	-1
COc1ccc(OC)c(N(CC(=O)NCCSc2ccccc2)S(C)(=O)=O)c1	-3	i	50*	5	-1	-10
COC(=O)c1ccc(CC(C(=O)c2ccccc2)N(C)C)cc1 (centres undefined)	3	i	-6	0	53*	-7
Cc1c(NC(=O)C2CCCN(S(=O)(=O)c3ccc(C(C)(C)C)cc3)C2)c(=O)n(-c2ccccc2)n1C (centres undefined)	x	x	x	-4	x	-1
CCCn1c(O)c(N=NC(=O)CNC(=O)/C=C/c2ccc(OC)cc2)c2ccccc21	20	80*	12	-5	3	21
O=C(NCc1cccnc1)Nc1ccc(Br)cc1	7	1	53*	-6	3	-7
Cc1ccc(C(=O)Nc2cccc(C(=O)N/N=C/c3ccc(F)cc3)c2)cc1	-8	-4	23	-3	63*	14
Cc1cccc(NC(=O)Nc2nc3ncccn3c2-c2ccccc2)c1	x	x	x	0	x	-31
CN(C)c1ccc(/C=N/N(CCO)C2=NS(=O)(=O)c3ccccc32)cc1	10	i	13	9	-570	-1
OCC[C@@H]1C[C@H](O)[C@@H](O)[C@@]2(CCCc3ccccc3O2)O1	-8	-1	25	2	-5	-5
COc1ccccc1N1CCN(C(=O)c2nn(C)c3c2CS(=O)(=O)c2ccccc2-3)CC1	16	1	50*	0	3	9
Cc1c(C(=O)c2ccc(Cl)c(Cl)c2)cnc2cc3c(cc12)OCO3	0	1	54*	4	-3	-14
NS(=O)(=O)c1ccc(CNC(=O)c2ccccc2SCC(=O)N2CCCC2)cc1	0	i	x	3	-5	-2
SMILES	Y pestis TopoI	BH1578 lux ind	DUSP3 inh	PrPC surface inh	MazF activator	CCHF vOTU inh
COc1ccc2c(c1)c1nc3ccccc3nc1n2CCCN1C(=O)c2ccccc2C1=O	-2	0	21	9	698*	7
C#CCNC(=O)C[C@H]1C[C@@]2(C(=O)OC)C(=C[C@H](C(C)C)O[C@@H]2C2CC2)N(Cc2cccc3ccccc23)C1=O	x	x	x	7	x	14
CC(C)(C)OC(=O)NCCCCCNC(=O)c1nc[nH]c1C(=O)NCc1ccc(CNC(=O)OC(C)(C)C)cc1	-13	0	x	25*	-2	25
COc1cc2c3nnc(-c4ccccc4)c-3cn(Cc3ccccc3F)c2cc1OC	x	x	16	4	734*	-84
CCOC(=O)C1=CN(Cc2cccc(F)c2)S(=O)(=O)N(C)C1c1ccc2ccccc2c1 (centres undefined)	15	2	x	12	50*	7
CC#Cc1cc2c(cc1O)CCC1C2CCC2(C)C(O)CCC12 (centres undefined)	1	x	x	16	-1	7
Cc1ccc2nc(-c3ccc(NC(=O)CSc4nnc(-c5ccccc5)n4Cc4ccco4)cc3)sc2c1	x	x	x	7	x	-27
Cc1cccc(N=Nc2c(O)[nH]c3ccc(Br)cc23)c1	-7	1	-5	-3	-58	-13
Cn1cccc1/C=C1\SC(=O)N(c2ccccc2)C1=O	3	-1	3	-6	88*	-1
CCOC(=O)c1c(C)[nH]c(C(=O)COC(=O)C2CC2)c1C	0	-4	x	1	-20	-11
CC(CNc1nc2ccc(Cl)cc2n2cnnc12)c1ccccc1 (centres undefined)	-3	0	-7	-3	7	-11
O=C1N=C(N2CCOCC2)S/C1=C\c1ccc(-c2ccccc2Cl)o1	0	0	2	5	61*	-7
CCCn1c(=N)c(C(=O)NC2CCCC2)cc2c(=O)n3cccc(C)c3nc21	12	17*	18	-26	14	-206
CCCCCCCCN1C(=O)[C@@H](CC(=O)N2CCN(C(=O)C3CC3)CC2)C[C@@]2(C(=O)OC)C1=C[C@H](C(C)C)O[C@@H]2C1CC1	x	x	x	-3	x	26
Cc1cccc(NC(=O)[C@@H]2CCCN2C(=O)OC(C)(C)C)c1	6	i	58*	-4	2	13
N=C(N)n1ncc2c1CCCC2=O	x	x	x	-3	x	11
Cc1ccc(Nc2nc(N3CCOCC3)nc(N3CCOCC3)n2)cc1	-1	0	51*	-6	2	-6
Cc1ccccc1NC(=O)C(C)SCc1ccccc1 (centres undefined)	-3	0	52*	3	1	-11
CCOc1ccc(N2C(=O)CC(N3CCN(c4ccc(C(=O)c5ccncc5)cc4)CC3)C2=O)cc1 (centres undefined)	82*	i	x	-6	-10	0
CCCOc1ccc(C2=CC(=O)C[C@H](c3ccc(OC)cc3)C2)cc1	60*	i	x	-7	-6	10
N#CCCCc1cn(-c2ccc(-c3noc4c3C(=O)N(CC(=O)N3CCOCC3)CC4)cc2)nn1	x	x	x	4	x	-2
Cc1cc2ccccn2c1C(=O)c1ccc(N/N=C/c2ccc(C(=O)O)cc2)c([N+](=O)[O-])c1	-2	i	83*	-6	-28	-1
COc1ccc(CCNC(=O)c2cc3c(cc2Cl)N2CCCCCC2=NS3(=O)=O)cc1	2	i	x	1	5	11
O=S1(=O)CC(N2CCCC2)CN1Cc1cn(Cc2ccc(C(F)(F)F)cc2)nn1 (centres undefined)	x	x	x	2	x	-8
Cn1cncc1C#Cc1ccc2cc(C3(O)CCCCC3)oc(=O)c2c1	4	-1	x	0	76*	5
Cc1ccc(/C=C(\C#N)C(=O)NCC2CCCO2)o1 (centres undefined)	-1	0	-3	-8	7	-2
COc1ccc(C(C(=O)NC2CCCCC2)N(C(=O)c2ccco2)c2ccccc2C(C)=O)cc1 (centres undefined)	11	i	-5	-5	-3	3
